Measured values published in the supplement of paper PMC11732987, “Enantioselective OTUD7B fragment discovery through chemoproteomics screening and high-throughput optimisation” (Communications Chemistry, 2025).

Assays:
Experiment in all cases: log2 ratio of Biotin-Ahx-Ub-VS probe labelling (fragment/DMSO); higher = less target engagement (more negative = stronger competition), active = hit call of the paper (q ≤ 0.05, log2 ratio ≤ -1)
Details in all cases: compound concentration: 200 uM; treatment time: 3 h
USP42 = target: T1, USP42 (UniProt Q9H9J4)
T1 sequence (whole entry): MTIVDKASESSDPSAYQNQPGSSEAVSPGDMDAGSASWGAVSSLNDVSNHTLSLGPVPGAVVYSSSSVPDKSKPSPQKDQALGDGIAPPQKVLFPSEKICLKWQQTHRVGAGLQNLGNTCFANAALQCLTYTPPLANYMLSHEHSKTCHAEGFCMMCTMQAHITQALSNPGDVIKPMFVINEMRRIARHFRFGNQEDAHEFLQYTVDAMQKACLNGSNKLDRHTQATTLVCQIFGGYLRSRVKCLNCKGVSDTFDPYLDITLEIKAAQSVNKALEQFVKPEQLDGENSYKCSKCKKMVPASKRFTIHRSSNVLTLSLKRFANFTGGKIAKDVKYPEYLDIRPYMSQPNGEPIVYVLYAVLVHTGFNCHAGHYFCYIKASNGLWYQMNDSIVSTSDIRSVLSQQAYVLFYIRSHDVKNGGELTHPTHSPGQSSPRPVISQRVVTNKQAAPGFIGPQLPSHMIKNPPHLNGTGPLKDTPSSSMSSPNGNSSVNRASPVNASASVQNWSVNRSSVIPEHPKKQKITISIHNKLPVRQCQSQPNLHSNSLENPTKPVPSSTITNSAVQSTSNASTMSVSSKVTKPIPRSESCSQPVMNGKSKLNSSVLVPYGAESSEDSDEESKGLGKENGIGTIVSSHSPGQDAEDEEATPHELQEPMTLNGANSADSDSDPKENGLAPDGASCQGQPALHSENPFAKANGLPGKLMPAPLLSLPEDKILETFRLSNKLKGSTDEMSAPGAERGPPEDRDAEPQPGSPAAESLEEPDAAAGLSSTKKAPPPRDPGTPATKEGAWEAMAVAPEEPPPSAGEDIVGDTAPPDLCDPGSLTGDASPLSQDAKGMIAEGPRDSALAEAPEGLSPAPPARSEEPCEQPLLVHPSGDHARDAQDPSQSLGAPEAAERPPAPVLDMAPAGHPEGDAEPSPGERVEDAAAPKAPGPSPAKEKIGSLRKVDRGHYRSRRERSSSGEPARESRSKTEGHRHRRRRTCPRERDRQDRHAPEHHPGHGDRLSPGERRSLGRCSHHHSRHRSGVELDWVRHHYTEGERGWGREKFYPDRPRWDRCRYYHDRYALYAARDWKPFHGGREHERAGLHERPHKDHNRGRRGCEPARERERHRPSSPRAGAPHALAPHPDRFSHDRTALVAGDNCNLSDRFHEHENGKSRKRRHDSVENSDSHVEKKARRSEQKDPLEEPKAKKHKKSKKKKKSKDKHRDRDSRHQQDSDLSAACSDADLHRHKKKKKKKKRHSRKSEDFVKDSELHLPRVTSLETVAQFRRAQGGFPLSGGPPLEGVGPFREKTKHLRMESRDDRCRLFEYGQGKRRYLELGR
In short: (§1)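 Each value is an average log2 ratio of fragment to vehicle, tested by unpaired t-test. The underlying Spectronaut label-free quantities were global-median-normalised, and only proteins with ≥2 unique peptides were included. Triplicate HEK293T lysate samples (495 µg) were exposed to fragment at 200 µM or vehicle for 3 h, then to Biotin-Ahx-Ub-VS at 0.5 µM final for 1 h, before NeutrAvidin enrichment of labelled DUBs, LysC and trypsin digestion, and diaPASEF LC-MS/MS.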

USP46 = USP46 (UniProt P62068)
Sequence of USP46 (P62068 whole entry): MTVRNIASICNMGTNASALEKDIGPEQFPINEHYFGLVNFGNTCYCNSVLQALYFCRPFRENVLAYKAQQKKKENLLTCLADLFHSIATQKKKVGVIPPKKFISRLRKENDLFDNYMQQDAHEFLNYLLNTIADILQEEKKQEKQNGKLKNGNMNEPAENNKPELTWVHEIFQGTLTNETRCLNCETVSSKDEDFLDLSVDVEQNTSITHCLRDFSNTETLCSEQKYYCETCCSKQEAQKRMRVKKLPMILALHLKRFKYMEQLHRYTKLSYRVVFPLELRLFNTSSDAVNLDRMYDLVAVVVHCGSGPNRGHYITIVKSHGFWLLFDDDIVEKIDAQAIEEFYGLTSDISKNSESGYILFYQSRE
In short: as §1

USP47 = target: T2, USP47 (UniProt Q96K76)
T2 sequence (whole entry): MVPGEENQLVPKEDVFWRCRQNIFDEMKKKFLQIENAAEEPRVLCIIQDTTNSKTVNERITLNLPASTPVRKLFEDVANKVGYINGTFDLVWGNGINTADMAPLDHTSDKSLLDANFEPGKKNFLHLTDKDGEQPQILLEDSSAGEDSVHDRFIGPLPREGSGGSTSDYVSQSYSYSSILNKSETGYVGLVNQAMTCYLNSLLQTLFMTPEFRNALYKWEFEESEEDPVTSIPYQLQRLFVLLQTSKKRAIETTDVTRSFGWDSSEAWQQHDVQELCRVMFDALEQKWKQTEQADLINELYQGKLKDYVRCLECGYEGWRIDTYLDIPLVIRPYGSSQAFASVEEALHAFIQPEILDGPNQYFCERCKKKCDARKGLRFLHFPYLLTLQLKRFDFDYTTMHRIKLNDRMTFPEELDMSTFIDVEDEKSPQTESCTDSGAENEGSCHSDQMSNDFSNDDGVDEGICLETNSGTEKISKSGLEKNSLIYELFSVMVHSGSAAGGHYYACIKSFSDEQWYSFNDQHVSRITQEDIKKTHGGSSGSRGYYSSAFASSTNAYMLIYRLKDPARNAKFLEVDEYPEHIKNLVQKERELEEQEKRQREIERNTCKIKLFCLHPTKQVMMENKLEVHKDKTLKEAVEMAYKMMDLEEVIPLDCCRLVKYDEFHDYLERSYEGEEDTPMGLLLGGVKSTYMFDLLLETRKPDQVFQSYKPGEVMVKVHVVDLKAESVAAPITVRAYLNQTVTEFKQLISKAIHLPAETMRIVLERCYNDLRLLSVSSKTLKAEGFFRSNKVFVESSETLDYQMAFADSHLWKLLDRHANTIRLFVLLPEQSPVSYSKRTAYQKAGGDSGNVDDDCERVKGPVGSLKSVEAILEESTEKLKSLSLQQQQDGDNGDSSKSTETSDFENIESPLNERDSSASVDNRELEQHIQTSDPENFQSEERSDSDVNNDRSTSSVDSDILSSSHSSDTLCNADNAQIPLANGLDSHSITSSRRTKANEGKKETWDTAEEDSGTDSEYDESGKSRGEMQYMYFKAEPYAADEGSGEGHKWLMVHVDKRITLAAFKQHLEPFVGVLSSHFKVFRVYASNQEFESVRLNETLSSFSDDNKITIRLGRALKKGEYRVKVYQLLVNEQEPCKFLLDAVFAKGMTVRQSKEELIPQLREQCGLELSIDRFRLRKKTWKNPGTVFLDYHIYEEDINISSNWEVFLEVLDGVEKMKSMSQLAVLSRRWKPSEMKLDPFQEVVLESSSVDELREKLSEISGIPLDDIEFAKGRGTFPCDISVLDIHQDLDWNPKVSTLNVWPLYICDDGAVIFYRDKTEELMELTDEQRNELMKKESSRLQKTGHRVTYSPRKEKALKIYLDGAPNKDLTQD
In short: as §1

USP48 = target: T3, USP48 (UniProt Q86UV5)
T3 sequence (whole entry): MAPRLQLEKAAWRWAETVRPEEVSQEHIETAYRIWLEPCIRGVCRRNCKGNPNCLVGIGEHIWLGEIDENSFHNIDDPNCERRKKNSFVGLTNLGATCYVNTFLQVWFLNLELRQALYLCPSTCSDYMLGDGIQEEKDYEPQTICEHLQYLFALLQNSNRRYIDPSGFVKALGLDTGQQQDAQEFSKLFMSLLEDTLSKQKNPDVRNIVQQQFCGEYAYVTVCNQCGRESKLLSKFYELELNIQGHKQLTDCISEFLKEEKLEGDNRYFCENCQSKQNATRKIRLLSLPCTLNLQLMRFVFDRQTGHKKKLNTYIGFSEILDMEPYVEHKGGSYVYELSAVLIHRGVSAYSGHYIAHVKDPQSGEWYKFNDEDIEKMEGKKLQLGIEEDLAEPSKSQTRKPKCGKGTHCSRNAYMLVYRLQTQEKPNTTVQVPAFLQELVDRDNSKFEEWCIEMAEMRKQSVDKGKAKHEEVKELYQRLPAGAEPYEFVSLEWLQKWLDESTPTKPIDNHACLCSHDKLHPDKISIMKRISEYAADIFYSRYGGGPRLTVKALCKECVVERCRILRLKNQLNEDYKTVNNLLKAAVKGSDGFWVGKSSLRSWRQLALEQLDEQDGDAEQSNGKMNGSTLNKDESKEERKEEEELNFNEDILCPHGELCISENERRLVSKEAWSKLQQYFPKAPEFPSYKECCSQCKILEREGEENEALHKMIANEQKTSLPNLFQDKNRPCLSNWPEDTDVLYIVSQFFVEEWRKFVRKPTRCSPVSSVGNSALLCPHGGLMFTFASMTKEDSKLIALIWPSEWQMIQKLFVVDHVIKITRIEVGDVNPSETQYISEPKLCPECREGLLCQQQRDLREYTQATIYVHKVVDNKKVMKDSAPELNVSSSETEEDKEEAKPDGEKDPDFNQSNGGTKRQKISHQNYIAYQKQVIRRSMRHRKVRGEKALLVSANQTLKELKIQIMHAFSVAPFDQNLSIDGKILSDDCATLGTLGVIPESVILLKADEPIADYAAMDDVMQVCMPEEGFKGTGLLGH
In short: as §1

USP5 = target: T4, USP5 (UniProt P45974)
T4 sequence (whole entry): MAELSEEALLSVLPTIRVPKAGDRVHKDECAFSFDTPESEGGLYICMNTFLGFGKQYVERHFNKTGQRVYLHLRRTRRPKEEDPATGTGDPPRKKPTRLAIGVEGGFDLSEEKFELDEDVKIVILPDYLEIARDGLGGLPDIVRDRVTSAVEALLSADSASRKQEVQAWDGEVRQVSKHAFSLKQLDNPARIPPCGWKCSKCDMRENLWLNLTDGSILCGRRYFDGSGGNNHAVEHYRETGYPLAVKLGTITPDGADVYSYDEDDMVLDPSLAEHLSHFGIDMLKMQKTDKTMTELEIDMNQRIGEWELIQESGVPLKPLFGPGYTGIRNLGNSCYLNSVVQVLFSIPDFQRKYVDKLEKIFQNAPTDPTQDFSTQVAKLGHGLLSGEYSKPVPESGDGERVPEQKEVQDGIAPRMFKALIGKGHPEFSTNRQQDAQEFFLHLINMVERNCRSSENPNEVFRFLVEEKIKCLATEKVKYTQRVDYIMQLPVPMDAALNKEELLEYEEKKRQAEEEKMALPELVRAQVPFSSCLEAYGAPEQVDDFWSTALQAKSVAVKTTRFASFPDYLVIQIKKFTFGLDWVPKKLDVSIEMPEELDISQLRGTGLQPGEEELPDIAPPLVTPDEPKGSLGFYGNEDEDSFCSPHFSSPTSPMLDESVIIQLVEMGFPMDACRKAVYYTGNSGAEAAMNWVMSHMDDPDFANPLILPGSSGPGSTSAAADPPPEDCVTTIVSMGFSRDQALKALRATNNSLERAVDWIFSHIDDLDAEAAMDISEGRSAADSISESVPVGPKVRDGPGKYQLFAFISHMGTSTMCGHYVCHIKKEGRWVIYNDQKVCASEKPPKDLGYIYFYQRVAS
In short: as §1

USP54 = USP54 (UniProt Q70EL1)
In short: as §1

USP7 = USP7 (UniProt Q93009)
Sequence of USP7 (Q93009 whole entry, looked up): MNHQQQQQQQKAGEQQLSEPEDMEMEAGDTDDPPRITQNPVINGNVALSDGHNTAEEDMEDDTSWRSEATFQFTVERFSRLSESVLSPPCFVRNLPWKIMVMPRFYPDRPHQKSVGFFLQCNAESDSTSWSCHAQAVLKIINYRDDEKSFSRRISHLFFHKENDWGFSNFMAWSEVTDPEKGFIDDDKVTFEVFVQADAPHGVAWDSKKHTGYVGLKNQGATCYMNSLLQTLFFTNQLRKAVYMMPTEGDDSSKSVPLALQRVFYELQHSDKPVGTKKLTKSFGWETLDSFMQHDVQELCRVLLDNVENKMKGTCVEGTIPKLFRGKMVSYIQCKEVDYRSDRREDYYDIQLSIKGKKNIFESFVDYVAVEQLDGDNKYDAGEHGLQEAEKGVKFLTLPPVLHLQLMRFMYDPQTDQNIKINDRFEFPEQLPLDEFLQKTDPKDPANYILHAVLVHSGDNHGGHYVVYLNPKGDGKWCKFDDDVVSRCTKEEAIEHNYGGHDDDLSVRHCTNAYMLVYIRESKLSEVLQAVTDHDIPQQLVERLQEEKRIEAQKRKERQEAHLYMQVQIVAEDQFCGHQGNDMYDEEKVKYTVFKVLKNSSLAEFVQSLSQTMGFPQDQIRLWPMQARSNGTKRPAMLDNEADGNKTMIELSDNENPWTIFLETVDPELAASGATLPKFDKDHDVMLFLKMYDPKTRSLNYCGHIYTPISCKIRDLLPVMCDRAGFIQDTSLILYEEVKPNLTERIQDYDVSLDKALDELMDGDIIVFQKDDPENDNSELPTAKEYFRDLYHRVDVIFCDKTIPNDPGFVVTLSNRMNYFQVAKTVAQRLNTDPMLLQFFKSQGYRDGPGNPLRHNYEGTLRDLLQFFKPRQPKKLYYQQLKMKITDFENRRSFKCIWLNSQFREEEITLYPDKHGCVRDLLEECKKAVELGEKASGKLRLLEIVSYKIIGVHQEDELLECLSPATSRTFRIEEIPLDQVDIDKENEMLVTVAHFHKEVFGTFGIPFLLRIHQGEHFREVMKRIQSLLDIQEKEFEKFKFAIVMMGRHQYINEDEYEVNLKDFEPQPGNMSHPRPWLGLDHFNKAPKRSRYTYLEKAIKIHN
In short: as §1

USP8 = target: T5, USP8 (UniProt P40818)
T5 sequence (whole entry): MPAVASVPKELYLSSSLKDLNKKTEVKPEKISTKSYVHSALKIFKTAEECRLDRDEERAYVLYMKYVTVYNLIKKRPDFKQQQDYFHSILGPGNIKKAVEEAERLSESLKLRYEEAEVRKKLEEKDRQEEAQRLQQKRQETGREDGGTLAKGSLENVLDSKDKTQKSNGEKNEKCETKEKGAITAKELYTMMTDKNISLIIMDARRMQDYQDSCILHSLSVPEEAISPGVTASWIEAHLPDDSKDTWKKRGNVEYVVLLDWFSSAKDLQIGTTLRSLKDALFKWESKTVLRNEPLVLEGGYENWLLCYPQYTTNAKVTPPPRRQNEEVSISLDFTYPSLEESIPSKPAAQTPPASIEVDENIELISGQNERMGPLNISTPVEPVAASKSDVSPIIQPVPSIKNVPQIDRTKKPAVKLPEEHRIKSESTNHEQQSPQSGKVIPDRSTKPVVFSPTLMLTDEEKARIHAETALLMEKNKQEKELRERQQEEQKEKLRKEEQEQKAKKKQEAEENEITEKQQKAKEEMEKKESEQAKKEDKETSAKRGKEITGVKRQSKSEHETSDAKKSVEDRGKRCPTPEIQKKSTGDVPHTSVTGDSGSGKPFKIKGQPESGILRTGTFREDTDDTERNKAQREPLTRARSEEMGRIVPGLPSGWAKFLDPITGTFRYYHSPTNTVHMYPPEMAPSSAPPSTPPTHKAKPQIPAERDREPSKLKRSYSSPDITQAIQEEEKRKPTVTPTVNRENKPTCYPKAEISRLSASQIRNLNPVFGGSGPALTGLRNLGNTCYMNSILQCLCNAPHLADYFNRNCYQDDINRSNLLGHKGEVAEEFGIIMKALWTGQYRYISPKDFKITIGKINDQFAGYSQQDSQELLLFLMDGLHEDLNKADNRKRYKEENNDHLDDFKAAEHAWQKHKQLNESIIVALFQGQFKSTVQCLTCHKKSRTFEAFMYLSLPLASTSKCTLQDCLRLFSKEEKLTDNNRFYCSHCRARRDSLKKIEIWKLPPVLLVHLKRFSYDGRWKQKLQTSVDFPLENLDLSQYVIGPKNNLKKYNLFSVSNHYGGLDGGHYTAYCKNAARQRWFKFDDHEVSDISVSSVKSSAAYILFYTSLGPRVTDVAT
In short: as §1

USP9X = USP9X (UniProt Q93008)
Sequence of USP9X (Q93008 whole entry): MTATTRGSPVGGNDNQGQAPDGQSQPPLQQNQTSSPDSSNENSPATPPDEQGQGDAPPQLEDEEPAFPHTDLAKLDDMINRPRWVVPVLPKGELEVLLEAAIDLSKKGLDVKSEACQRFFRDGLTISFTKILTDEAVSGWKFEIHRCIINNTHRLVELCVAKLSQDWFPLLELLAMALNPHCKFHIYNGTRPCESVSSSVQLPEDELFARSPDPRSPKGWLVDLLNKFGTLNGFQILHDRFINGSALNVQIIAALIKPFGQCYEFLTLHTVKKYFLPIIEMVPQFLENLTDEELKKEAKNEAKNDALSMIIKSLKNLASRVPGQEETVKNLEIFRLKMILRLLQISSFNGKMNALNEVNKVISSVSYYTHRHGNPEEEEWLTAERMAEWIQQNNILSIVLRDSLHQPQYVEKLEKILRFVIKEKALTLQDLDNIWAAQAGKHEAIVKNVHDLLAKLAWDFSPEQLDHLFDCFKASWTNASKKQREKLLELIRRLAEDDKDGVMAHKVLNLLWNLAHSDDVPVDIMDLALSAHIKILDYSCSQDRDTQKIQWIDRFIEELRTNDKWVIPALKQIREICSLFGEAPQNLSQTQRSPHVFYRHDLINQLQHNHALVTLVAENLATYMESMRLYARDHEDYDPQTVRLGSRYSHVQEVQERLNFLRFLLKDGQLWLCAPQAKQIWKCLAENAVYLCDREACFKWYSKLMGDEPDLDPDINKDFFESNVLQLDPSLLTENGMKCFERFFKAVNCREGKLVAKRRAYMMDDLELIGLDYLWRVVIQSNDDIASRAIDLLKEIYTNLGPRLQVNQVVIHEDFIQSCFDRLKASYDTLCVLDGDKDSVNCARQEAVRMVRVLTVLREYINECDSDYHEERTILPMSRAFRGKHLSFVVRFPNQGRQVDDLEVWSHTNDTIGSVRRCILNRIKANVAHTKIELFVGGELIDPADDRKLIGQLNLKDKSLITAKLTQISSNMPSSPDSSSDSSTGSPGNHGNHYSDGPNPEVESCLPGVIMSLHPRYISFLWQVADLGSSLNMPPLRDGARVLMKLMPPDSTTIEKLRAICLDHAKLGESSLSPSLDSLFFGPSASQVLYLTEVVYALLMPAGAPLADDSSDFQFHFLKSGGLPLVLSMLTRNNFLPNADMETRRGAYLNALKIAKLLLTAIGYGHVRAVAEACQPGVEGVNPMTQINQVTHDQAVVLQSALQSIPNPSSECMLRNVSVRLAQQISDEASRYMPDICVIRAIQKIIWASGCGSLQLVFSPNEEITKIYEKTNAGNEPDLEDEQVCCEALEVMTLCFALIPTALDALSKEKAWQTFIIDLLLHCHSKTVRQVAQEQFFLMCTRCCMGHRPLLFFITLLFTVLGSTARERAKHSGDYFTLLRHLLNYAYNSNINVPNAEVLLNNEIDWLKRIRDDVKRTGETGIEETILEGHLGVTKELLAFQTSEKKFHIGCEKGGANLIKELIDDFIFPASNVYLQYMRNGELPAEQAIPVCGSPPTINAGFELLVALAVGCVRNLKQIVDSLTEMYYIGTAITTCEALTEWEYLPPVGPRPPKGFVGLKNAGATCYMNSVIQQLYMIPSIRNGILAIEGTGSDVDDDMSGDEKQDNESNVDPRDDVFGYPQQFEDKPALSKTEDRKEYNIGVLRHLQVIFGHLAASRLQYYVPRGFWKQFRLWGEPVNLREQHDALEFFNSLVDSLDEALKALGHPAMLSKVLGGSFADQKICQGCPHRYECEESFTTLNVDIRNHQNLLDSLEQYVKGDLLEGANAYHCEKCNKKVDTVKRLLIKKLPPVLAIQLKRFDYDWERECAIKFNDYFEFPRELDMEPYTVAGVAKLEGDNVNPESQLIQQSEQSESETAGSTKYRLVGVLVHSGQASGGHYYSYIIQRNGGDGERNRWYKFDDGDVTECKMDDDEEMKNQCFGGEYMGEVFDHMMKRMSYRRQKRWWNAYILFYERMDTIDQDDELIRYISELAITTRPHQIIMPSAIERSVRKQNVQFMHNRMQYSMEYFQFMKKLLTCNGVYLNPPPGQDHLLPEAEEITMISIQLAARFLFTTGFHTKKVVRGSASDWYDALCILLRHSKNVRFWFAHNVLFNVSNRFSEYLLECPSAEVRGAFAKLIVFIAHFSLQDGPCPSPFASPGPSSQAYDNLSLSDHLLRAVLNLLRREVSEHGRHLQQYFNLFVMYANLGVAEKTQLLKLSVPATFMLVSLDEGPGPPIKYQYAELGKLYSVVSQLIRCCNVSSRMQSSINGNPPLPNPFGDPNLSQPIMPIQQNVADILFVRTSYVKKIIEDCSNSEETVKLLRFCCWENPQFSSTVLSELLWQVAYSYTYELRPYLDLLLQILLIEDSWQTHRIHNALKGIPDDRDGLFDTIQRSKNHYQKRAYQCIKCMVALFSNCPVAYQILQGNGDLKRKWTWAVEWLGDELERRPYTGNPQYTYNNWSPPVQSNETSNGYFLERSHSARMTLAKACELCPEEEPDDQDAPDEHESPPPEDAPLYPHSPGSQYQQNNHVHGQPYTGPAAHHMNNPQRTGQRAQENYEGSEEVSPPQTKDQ
In short: as §1

UniProt O00487 = target: UniProt O00487
Sequence of UniProt O00487 (O00487 whole entry): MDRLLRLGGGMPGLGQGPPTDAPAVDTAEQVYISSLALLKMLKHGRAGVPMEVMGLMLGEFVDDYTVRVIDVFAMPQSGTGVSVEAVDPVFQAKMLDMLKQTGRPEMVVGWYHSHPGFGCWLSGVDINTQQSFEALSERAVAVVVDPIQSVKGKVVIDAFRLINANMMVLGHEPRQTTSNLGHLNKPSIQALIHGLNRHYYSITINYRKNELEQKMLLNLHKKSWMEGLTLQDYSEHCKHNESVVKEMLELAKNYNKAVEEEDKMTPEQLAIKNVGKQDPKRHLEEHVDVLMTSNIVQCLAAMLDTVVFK
In short: as §1

Measured: log2 ratio of Biotin-Ahx-Ub-VS probe labelling

Cc1ccc(C(=O)NCCNC(=O)CCl)cc1
inactive: USP42 -0.216 | USP46 0.0112 | USP47 -0.158 | USP48 -0.318 | USP5 -0.123 | USP54 0.576 | USP7 -0.262 | USP8 -0.271 | USP9X -0.316 | UniProt O00487 -0.0816
